# Experimental data published in PubChem BioAssay (NCATS).
# Results filed as inconclusive are left out. Active and inactive are the calls of the source. The call rests on the fitted dose curve; in most records, active means well fitted inhibition curve with a large enough effect; inconclusive means small, poorly fitted or top-dose-only effect; inactive means flat fitted curve, though single readings scatter.
# Target: Calcium and integrin-binding protein 1 (Homo sapiens) (UniProt Q99828)
# Test: Primary qHTS for Identification of Calcium Integrin Binding Protein 1 (CIB1) Competitor (AID 1508620); further: top concentration of the series differs between compounds
# Settings: CIB1-GST / FITC-alphaIIb peptide fluorescence polarization; series mostly up to 114 µM; activity change, negative = inhibition: at the top concentration
# In short: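 Fluorescence polarization competition: GST-tagged CIB1 (1 uM final) preincubated with compound 15 min at room temperature, then FITC-labelled alphaIIb peptide (100 nM final) added. After 15 min at room temperature, polarization read at Ex 480/Em 540.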
# On the % scale 0 is the no-effect control and ±100 the full control effect.
# Calcium and integrin-binding protein 1 (Homo sapiens), sequence (Q99828 whole entry, looked up): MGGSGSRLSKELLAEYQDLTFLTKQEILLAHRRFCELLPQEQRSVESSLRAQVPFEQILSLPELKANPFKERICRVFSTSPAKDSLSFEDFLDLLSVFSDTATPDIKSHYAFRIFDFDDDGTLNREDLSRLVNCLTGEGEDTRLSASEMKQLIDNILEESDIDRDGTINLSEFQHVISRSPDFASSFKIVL
SMILES,"activity change, negative = inhibition",Potency
Cc1cc(-c2nnc3n2CCCCC3)c(C)n1-c1ccc(Br)cc1,0.939% (inactive),
FC(F)(F)c1ccccc1-c1nc(NCc2ccc(-c3cccnc3)cc2)c2ccccc2n1,2.75% (inactive),
COc1ccc(CN2C(=O)c3ccccc3NC2c2ccc(OC)c(COc3ccc(NC(C)=O)cc3)c2)cc1 (stereo unspecified),5.34% (inactive),
Cc1cccc(Nc2nc(C#N)nc(NC3CCCC3)n2)c1,-2.57% (inactive),
Cc1cccc(CNc2ccnc(-c3cccc(C(F)(F)F)c3)n2)c1,-0.588% (inactive),
Nc1ncnc2c1ncn2[C@@H]1O[C@H](CN[S+](=O)([O-])NC(=O)c2cccc(-c3noc(-c4ccccc4F)n3)c2)[C@@H](O)[C@H]1O,-9.64% (inactive),
Cc1ccnc(NC(=S)N2CCN(c3ccc(O)cc3)CC2)c1,-25.3% (inactive),
Fc1ccccc1-c1nc(-c2ccccc2)no1,4.21% (inactive),
COc1ccc(OC)c(-c2nnc(NC(=O)Nc3ccc4ccccc4c3)s2)c1,2.95% (inactive),
Cc1cccc(NS(=O)(=O)c2ccc3c(c2)CCC(=O)N3)c1,-1.52% (inactive),
Cc1cccc(C)c1SC1=NS(=O)(=O)c2ccccc21,,inactive
Cc1cc(C)n2ncc(C(=O)Nc3ccc(C(C)(C)C)cc3)c2n1,-1.64% (inactive),
COc1cc(O)c(C(CC(=O)N2C[C@H](C)C[C@H](C)C2)c2ccc3c(c2)OCO3)c(OC)c1 (stereo partly specified),-0.504% [at 228 µM] (inactive),
O=C(OCc1c(-c2ccccc2)no[n+]1[O-])c1ccccc1,5.33% (inactive),
CC(C)(C)OC(=O)N1CCN(c2ccc(NCc3cnc(-c4ccc(C#N)cc4)s3)cc2)CC1,5.77% (inactive),
CN(CCC1CCCO1)c1ncnc2ccc(-c3ccc4c(c3)OCO4)cc12 (stereo unspecified),-3.23% (inactive),
